Source: PubChem BioAssay
Most compounds without a hit are left out; they make up all but 2.4% or so of the library.
CHRM1 antagonist: antagonists of human M1 muscarinic receptor. AID 588852. CHO-K1 hM1, Fluo-8 calcium fluorescence, ACh EC80 antagonist. inhibition, % at 3 µM. 360,000 compounds, 1.3% hits;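 active means percent inhibition above its own plate's cutoff, namely the mean of that plate's compound wells plus 3 SD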;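 further: peak over basal fluorescence ratio during 140 s after agonist addition; 0% = ACh EC80 plus DMSO and 100% = DMSO alone without agonist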
Target sequence (P11229 whole entry, looked up): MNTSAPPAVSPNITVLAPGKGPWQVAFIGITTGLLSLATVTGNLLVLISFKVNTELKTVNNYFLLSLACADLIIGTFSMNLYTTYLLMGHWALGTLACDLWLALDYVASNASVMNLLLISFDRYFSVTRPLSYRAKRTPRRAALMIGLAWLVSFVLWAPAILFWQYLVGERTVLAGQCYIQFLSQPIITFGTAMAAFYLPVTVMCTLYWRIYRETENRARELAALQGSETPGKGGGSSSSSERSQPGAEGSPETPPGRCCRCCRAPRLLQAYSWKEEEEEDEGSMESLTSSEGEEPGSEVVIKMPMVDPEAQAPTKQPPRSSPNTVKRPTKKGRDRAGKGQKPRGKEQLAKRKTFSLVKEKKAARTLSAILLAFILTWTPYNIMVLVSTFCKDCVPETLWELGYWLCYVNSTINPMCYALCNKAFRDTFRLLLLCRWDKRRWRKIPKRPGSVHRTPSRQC
M1 ag: agonists of human M1 muscarinic receptor; P11229; CHO-K1 hM1, Fluo-8 calcium fluorescence, agonist mode; 0% DMSO, 100% acetylcholine EC100; activation, % at 3 µM; 360,000 compounds, 0.33% hits; AID 588814;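 active means activation above the run's mean compound activation plus 3 SD, cut at about 16% in these data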;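 further: peak over basal fluorescence ratio within a 140 s kinetic read after compound addition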
CHO-K1 Ca PAM: M1 PAM counterscreen hit in parental CHO-K1 cells. ATP EC20, Fluo-8 calcium fluorescence; 0% at ATP EC20, 100% at ATP max. AID 602247. activation, % at 3 µM. 360,000 compounds, 0.02% hits;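 active means activation above the run cutoff, the mean activation of all test compounds plus 3 SD, cut at about 40% in these data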;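 further: peak over basal fluorescence ratio in a 140 s read after ATP addition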
CHRM1 PAM: potentiates human M1 receptor response to acetylcholine; CHO-K1 hM1, Fluo-8 calcium fluorescence, ACh EC20; 0% = ACh EC20, 100% = maximal ACh; AID 588819; 360,000 compounds, 0.088% hits; activation, % at 3 µM; P11229; in the data active means activation above about 19%, passing the limit was not always enough
M1 ag parental: counter-screen for M1 agonists: effect in parental CHO-K1 cells; Fluo-8 calcium fluorescence; scaled to maximal ATP response, vehicle zero; activation, % at 3 µM; 360,000 compounds, 0.48% hits; AID 602248; in the data active means activation above about 15%;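 further: untransfected CHO-K1 host cells lacking M1 receptor as counterscreen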
CHO-K1 Ca antag: counter-screen for M1 antagonists: effect in parental CHO-K1 cells; inhibition, % at 3 µM; 360,000 compounds, 0.6% hits; ATP-induced calcium, Fluo-8 fluorescence;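 active means inhibition above a per-plate cutoff, the plate's mean sample inhibition plus 3 SD, cut at about 24% in these data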;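 further: 0% = DMSO plus EC80 ATP and 100% = DMSO alone without ATP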
Active calls of the source: *.

SMILES | CHRM1 antagonist | M1 ag | CHO-K1 Ca PAM | CHRM1 PAM | M1 ag parental | CHO-K1 Ca antag
CC(=O)c1cccc(N=c2scc(-c3ccc(S(=O)(=O)N4CCOCC4)cc3)n2CCO)c1 | 31 | -2 | -6 | -18 | 10 | 32*
COc1ccccc1Cn1c(C)c(C(=O)NCc2ccc(C#N)cc2)sc1=O | 32* | 16* | 19 | -33 | 28* | -4
O=C(CCN1CCOCC1)N1c2ccccc2Sc2ccc(Cl)cc21 | 100* | -8 | 10 | -29 | 2 | -10
O=C(Nc1ccc(Cl)c(Cl)c1)c1ccc(Cl)c(Cl)c1 | 37* | -4 | -22 | -24 | 8 | 16
CCOC(=O)C1=CNS(=O)(=O)NC1c1ccc(C[C@H](NC(=O)CNC(=O)CCc2ccccc2)C(N)=O)cc1 (stereo not given in full) | -13 | -2 | 10 | 10 | 0 | -11
CCOc1ccc(NC(=O)NCCCn2c(C)nc3cc(C)c(C)cc32)cc1 | 46* | -3 | 4 | -21 | 1 | -10
COc1ccc(C(=O)C2CCCN(C3Cc4ccccc4C3)C2)c(OC)c1 (stereo not given) | 29* | -15 | -16 | -31 | 0 | 19
CN1/C(=C\C(=O)CSc2ncn[nH]2)C(C)(C)c2ccccc21 | 20 | -1 | -11 | -9 | 4 | 26*
COc1ncccc1-c1cc2nc(NCCCN(C)C)n(C)c(=O)c2s1 | 6 | -4 | 16 | -5 | 0 | -12
COc1ccnc2c1c(=O)n(Cc1cccc(Cl)c1)c(=O)n2C | -6 | -2 | -7 | 4 | 0 | -9
COc1ccccc1C(CNC(=O)c1cccc(S(=O)(=O)Nc2ccc(F)cc2)c1)N1CCCC1 (stereo not given) | 101* | -8 | -6 | -31 | 0 | -1
CCCCCC(O)(CCN1CCCCC1)c1ccc(OCC)cc1 (stereo not given) | 99* | -14 | -4 | -32 | 1 | 2
COc1ccc(C(=O)C2CCN(C(=O)Nc3ccc(C)cc3)CC2)cc1 | -10 | 10 | -3 | 10 | 19* | 4
COc1ccccc1C(=O)NCCc1nc2ccccc2[nH]1 | 1 | -1 | 11 | 4 | 1 | 3
FC(F)(F)c1cccc(NC(=S)N2CCN(c3cccc(C(F)(F)F)c3)CC2)c1 | 38* | -4 | -3 | -15 | 0 | 12
CCCCn1c(N)c(N(CCOC)C(=O)CN(C)S(=O)(=O)c2ccc(C)cc2)c(=O)[nH]c1=O | -26 | -1 | 3 | 9 | 0 | 2
O=c1c2ccccc2nc(SCc2cccc(F)c2)n1-c1cccc(S(=O)(=O)N2CCCC2)c1 | 9 | -5 | -15 | -7 | 0 | 27*
Cc1cc2cc(CNC(=O)c3ccc(S(=O)(=O)N4CCCCC4)cc3)ccc2n1C | 13 | -11 | -1 | -13 | 2 | 4
CCOC(=O)C1(Cc2ccc(OC)cc2)CCN(C(=O)[C@@H]2CCCN2C(C)=O)CC1 | -17 | -4 | 13 | -1 | 1 | -14
CC(=O)c1ccc(NC(=S)NC(C)CCc2ccccc2)cc1 (stereo not given) | 19 | 2 | 3 | -4 | 15* | -1
COc1ccc(CCC(=O)OCC(=O)Nc2sccc2C(N)=O)cc1OC | 24 | 2 | -15 | -12 | 15 | 26*
CN1CCN(c2ncccc2S(=O)(=O)N2CCCCC2)CC1 | 99* | -5 | -10 | -22 | 0 | 19
CCN(CC)S(=O)(=O)c1cccc(C(=O)NCCCn2ccnc2)c1 | -21 | -1 | 17 | 14 | 1 | -12
COc1ccc(C(=O)NCc2ncccc2C)cc1OC1CCN(C(C)=O)CC1 | -11 | -2 | 9 | 10 | 1 | -11
CCCCCC[n+]1c(-c2ccc(Cl)cc2Cl)csc1Nc1ccccc1 | -7 | -3 | 9 | 1 | 0 | 6
Cc1csc2c(N3CCN(C(=S)Nc4ccc(F)cc4F)CC3)ncnc12 | 38 | 23* | -8 | -15 | 23* | 16
CC1(C)C2CC=C(/C=N/NC(=S)Nc3cccnc3)C1C2 (stereo not given) | 1 | -5 | 15 | 0 | 16* | 14
Cc1ccsc1C(=O)N1CCCC(CO)(Cc2ccccc2)C1 (stereo not given) | -4 | 0 | -2 | 4 | 2 | 4
